Columns and labels:
Conditions in all cases: Compound Concentration (nM):1000
BIKE = tested on: T1, BIKE
T1 construct: gene BMP2K

BLK = tested on: BLK
BMPR1A = tested on: BMPR1A
BMPR1B = tested on: BMPR1B
BMPR2 = tested on: BMPR2
BMX = tested on: BMX
BRAF(V600E) = tested on: BRAF(V600E)
BRAF = tested on: BRAF
BRK = tested on: T2, BRK
T2 construct: gene PTK6

BRSK1 = tested on: BRSK1
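Note: KINOMEscan scanMAX binding as percent activity remaining versus control; lower means stronger binding.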

SMILES	Percent Control (BIKE) [%]	Percent Control (BLK) [%]	Percent Control (BMPR1A) [%]	Percent Control (BMPR1B) [%]	Percent Control (BMPR2) [%]	Percent Control (BMX) [%]	Percent Control (BRAF(V600E)) [%]	Percent Control (BRAF) [%]	Percent Control (BRK) [%]	Percent Control (BRSK1) [%]
COc1ccc2cc(-c3c(-c4ccncc4)nc(-c4ccc(S(C)(=O)=O)cc4C)n3C)ccc2c1 [SB-633825]	100	52	79	63	91	54	86	97	44	100
COc1ccc2[nH]c3c4[nH]c5ccc(OC)cc5c4c4c(c3c2c1)C(=O)NC4=O [GW296115X]	76	71	100	56	93	99	89	86	81	10
C[C@@H](Oc1cc(-n2cnc3ccc(OC4CCN(C)CC4)cc32)sc1C(N)=O)c1ccccc1Cl [GSK579289A]	19	94	72	67	78	98	82	95	77	64
CN(C)CCNC(=O)Nc1ccc(N(C)c2ccnc(Nc3ccc(CS(C)(=O)=O)cc3)n2)cc1.Cl [GW830900A]	5.1	93	100	52	100	98	100	100	96	90
Cl.O=C(Nc1ccc(Oc2ccc3[nH]c(NC(=O)c4ccccc4)nc3c2)cc1)Nc1cc(C(F)(F)F)ccc1F [GW709042A]	100	98	98	94	100	94	34	58	100	100
CCc1ccc(Oc2nccc(-c3c(-c4ccc(F)cc4)ncn3C3CCNCC3)n2)cc1 [SB-242719]	100	82	87	88	82	100	100	100	94	94
CCS(=O)(=O)c1ccc(OC)c(Nc2ncc(-c3cccc(F)c3)o2)c1 [GW621970X]	100	16	95	64	100	100	73	91	100	100
COc1cccc(-n2ncc3c(N/N=C/c4ccncc4)ncnc32)c1 [GW784752X]	66	45	51	0.1	86	100	3.2	6.5	100	18
COc1cccc(-c2c[nH]c3c(N/N=C/c4ccncc4)ncnc23)c1 [GW814408X]	38	19	31	0.1	99	100	26	29	100	100
O=C(Nc1n[nH]c2nc(-c3ccc(O)cc3)c(Br)cc12)C1CC1 [SB-725317]	63	92	98	69	100	100	5.3	17	100	46
NS(=O)(=O)c1ccc(N/N=C2\C(=O)Nc3ccc(C(=O)NCc4ccncc4)cc32)cc1 [GW300657X]	60	99	100	78	68	100	87	97	100	100
NS(=O)(=O)c1ccc(N/N=C2\C(=O)Nc3ccc(Cl)cc32)cc1 [GW280670X]	100	100	100	100	100	100	92	100	100	100
COc1cc(C)c(N(C)C(=O)CN(C)C)cc1Nc1nc(Nc2cccc(F)c2C(N)=O)c2cc[nH]c2n1 [GSK2219385]	77	100	93	95	91	92	82	72	100	100
CC1=C(C(=O)Nc2ccc3[nH]ncc3c2)C(c2ccc(Cl)c(Cl)c2)CC(=O)N1 (stereo not shown) [GSK299115A]	100	91	100	67	69	75	82	100	70	92
COc1cc(N2CCN(C(C)C)CC2)ccc1Nc1nc(Nc2ccc(F)cc2C(=O)NC[C@@H](O)CO)c2cc[nH]c2n1 [GSK1392956A]	81	99	100	88	97	100	90	94	100	100
C/C(Nc1ccc(S(N)(=O)=O)cc1)=C1/C(=O)Nc2ccccc21 [GW335962X]	100	100	99	97	84	86	86	100	95	91
Cl.O=S1CCN(Cc2ccc(-c3ccc4ncnc(Nc5ccc(OCc6ccccc6)c(F)c5)c4c3)o2)CC1 [GW576924A]	100	100	100	100	100	100	65	79	100	100
COc1cc(C=NNc2ncnc3c2cnn3-c2ccccc2)ccc1O [GW513184X]	25	16	40	20	100	100	65	77	100	54
COc1ccc(COc2ccc(Cc3cnc(N)nc3N)cc2OC)cc1 [GW632580X]	94	78	100	92	94	100	91	100	100	100
Cl.O=C(O[C@H]1CN[C@H](C#Cc2cc3ncnc(Nc4ccc5c(cnn5Cc5ccccc5)c4)c3s2)C1)N1CCOCC1 [GSK200398A]	100	100	96	90	99	98	99	91	78	100

SMILES	Percent Control (BIKE) [%]	Percent Control (BLK) [%]	Percent Control (BMPR1A) [%]	Percent Control (BMPR1B) [%]	Percent Control (BMPR2) [%]	Percent Control (BMX) [%]	Percent Control (BRAF(V600E)) [%]	Percent Control (BRAF) [%]	Percent Control (BRK) [%]	Percent Control (BRSK1) [%]
CC(C)COC(=O)c1ccc2c(c1)/C(=C/Nc1ccc(S(N)(=O)=O)cc1)C(=O)N2 [GW416981X]	27	100	100	96	30	100	97	100	100	100
COc1ccc2c(-c3ccnc(Nc4cccc(OC(F)(F)F)c4)n3)cnn2n1 [GW810372X]	58	100	100	100	100	90	92	100	100	100
Cl.O=C(Nc1ccc(Oc2ccc3[nH]c(NC(=O)c4ccco4)nc3c2)cc1)Nc1cc(C(F)(F)F)ccc1F [GW683134A]	100	70	73	100	98	87	13	32	100	100
O=C1Nc2ccc(C(=O)c3ccco3)cc2C1=Cc1cc(Cl)c(O)c(Cl)c1 [GW406108X]	59	100	100	35	0	81	1.2	4.4	100	100
CC1=C(C(=O)Nc2ccc3[nH]ncc3c2)C(c2ccc3ccccc3c2)CC(=O)N1 (stereo not shown) [GSK270822A]	100	35	100	43	75	78	80	100	80	100
Nc1ncnc2occ(-c3ccc(NC(=O)Nc4cc(C(F)(F)F)ccc4F)cc3)c12 [GW770249X]	100	83	100	100	97	41	7	28	100	100
COc1cc(/C=N/Nc2ncnc3[nH]ncc23)ccc1O [GW578748X]	53	32	100	22	9.6	89	26	35	80	100
NS(=O)(=O)c1ccc(Nc2ncc(-c3ccccc3)o2)cc1 [GW572399X]	100	89	100	83	100	100	80	95	100	100
Cc1cc(O)cc(C)c1/C=C/c1cncc(C(N)=O)c1 [GW435821X]	100	59	64	4.4	100	100	12	23	58	94
NS(=O)(=O)c1ccc(N/N=C2\C(=O)Nc3ccc(C(=O)NCCc4c[nH]cn4)cc32)cc1 [GW300660X]	100	100	100	95	87	100	86	100	100	100
NS(=O)(=O)c1ccc(N/N=C2\C(=O)Nc3ccc(-c4cnco4)cc32)cc1 [GW276655]	20	63	100	94	62	100	100	86	82	100
Cl.c1ccc(Cc2nc3ccc(Nc4ncnc5ccccc45)cc3[nH]2)cc1 [GR269666A]	100	100	100	100	100	100	88	100	100	100
COC(=O)Nc1nc2ccc(Oc3ccc(NC(=O)Nc4cc(C(F)(F)F)ccc4F)cc3)cc2s1.Cl [GW693917A]	75	61	89	80	99	100	17	30	96	100
COc1ccccc1-c1cc(/C=C2\C(=O)Nc3ncc(Br)cc32)cc(Br)c1O [GW442130X]	100	63	86	85	97	100	68	78	100	98
COc1cc2ncnc(Nc3ccc4c(cnn4Cc4ccccc4)c3)c2cc1OC.Cl [GW282449A]	100	23	92	91	100	100	100	100	75	100
CN(C)c1cc2c(Nc3ccc4c(cnn4Cc4ccccc4)c3)ncnc2cn1 [GW282974X]	86	80	100	91	100	100	99	92	75	92
CCS(=O)(=O)c1ccc(OC)c(Nc2ncc(-c3cccc(OC)c3)o2)c1 [GW580509X]	100	21	100	45	100	100	78	86	100	100
CN1CCN(C(=O)c2ccc(NC(=O)Nc3ccc(N(C)c4ccnc(Nc5ccc(CS(C)(=O)=O)cc5)n4)cc3)cc2)CC1.Cl [GW830263A]	2.4	87	32	1.1	56	59	85	89	95	100
COc1cc2ncn(-c3cc(O[C@H](C)c4ccccc4Cl)c(C(N)=O)s3)c2cc1OC [GSK237701A]	1.4	68	100	88	72	75	75	100	100	76
CCn1c(-c2nonc2N)nc2c(C#CC(C)(C)O)nc(OCCNC)cc21.Cl [GSK949675]	75	96	89	89	100	100	100	100	100	100
